Results from PubChem BioAssay (Tox21).
Records with an inconclusive call do not appear. Activity calls are given as the source filed them. Unless noted, the call rests on the fitted dose curve; in most records, active means well fitted curve in the direction sought with a large enough effect in the repeat runs; inconclusive means weak or mixed curves; inactive means no such curve, though single readings can be large; an effect the other way counts as inactive or inconclusive.

Columns and labels:
[1] = qHTS assay to identify small molecule agonists of the hypoxia (HIF-1) signaling pathway - cell viability counter screen (AID 1224844; calls by dose curve; further: nearly all actives have a fitted effect of over 50% in size)
Summary of the method: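 In this counter screen, HRE-bla ME-180 cell viability after 17 hrs of compound exposure at 37C was read by CellTiter-Glo luminescence, multiplexed with the beta-lactamase reporter measurement.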

[2] = qHTS assay to identify small molecule agonists of H2AX (AID 1224845; active means well fitted activation curve with a large enough effect in the signal ratio in the repeat runs, not every such curve was filed as active; the % refers to the signal ratio)
Summary of the method: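 Phospho-H2AX Ser139 measured by HTRF (ex 320 nm; em 665 and 620 nm) after 24 hr antibody incubation. Compounds, 15 concentrations, 0.76% DMSO, were applied to CHO-K1 cells for 3hr at 37C before lysis.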

[3] = qHTS assay to identify small molecule agonists of the hypoxia (HIF-1) signaling pathway (AID 1224846; active means well fitted activation curve with a large enough effect in the signal ratio in the repeat runs, not every such curve was filed as active; the % refers to the signal ratio)
Summary of the method: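 ME-180 HRE-bla reporter cells; compounds in DMSO, 17 h at 37C; read-out beta-lactamase via CCF4-AM FRET.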

[4] = qHTS assay to identify small molecule agonists of H2AX - cell viability counter screen (AID 1224847; calls by dose curve; further: top concentration of the series differs between compounds; nearly all actives have a fitted effect of over 30% in size)
Summary of the method: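 Quantitative HTS viability measurement: CHO-K1 wild-type cells in serum (10% FBS) medium, short 3 hr drug exposure at 37C with 0.76% DMSO, CellTiter-Glo luminescent detection.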

[5] = qHTS RealTime-Glo MT Cell Viability Assay in HepG2 cells - 24 hour (AID 1224867); further: nearly all actives have a fitted effect of over 50% in size
Summary of the method: (§1)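 qHTS, HepG2, 600 cells/well, RealTime-Glo (NanoLuc + prosubstrate) added with cells; 5 h preincubation; DMSO compound addition; 37 C; luminescence at 0/8/16/24/32/40 h.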

[6] = qHTS RealTime-Glo MT Cell Viability Assay in HEK293 cells - 32 hour (AID 1224868); further: top concentration of the series differs between compounds; nearly all actives have a fitted effect of over 50% in size
Summary of the method: (§2)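 Assay medium contained NanoLuc luciferase plus cell-permeant prosubstrate, added with HEK293 cells at 600 cells/well. After 5 h at 37 C/5% CO2 compounds were added; plates stayed at 37 C for 40 h with serial luminescence reads.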

[7] = A CellTox Green Cytotoxicity Assay to monitor cytotoxicity in HEK293 cells - 0 hour (AID 1224869); further: nearly all actives have a fitted effect of over 50% in size
Summary of the method: (§3)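 Real-time, in one plate: 600 HEK293 cells/well with dead-cell DNA dye, pinned compound after 5 h, 37 C incubation over 40 h; viable cells give no appreciable fluorescence.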

[8] = qHTS RealTime-Glo MT Cell Viability Assay in HepG2 cells - 40 hour (AID 1224870); further: nearly all actives have a fitted effect of over 50% in size
Summary of the method: (§4)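 Real-time viability: cells seeded at 600 per well together with NanoLuc and cell-permeant prosubstrate, compounds added after 5 h incubation. Luminescence tracked at 0, 8, 16, 24, 32 and 40 h of exposure.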

[9] = A CellTox Green Cytotoxicity Assay to monitor cytotoxicity in HEK293 cells - 40 hour (AID 1224871); further: nearly all actives have a fitted effect of over 45% in size
Summary of the method: as §3

[10] = qHTS RealTime-Glo MT Cell Viability Assay in HEK293 cells - 16 hour (AID 1224872)
Summary of the method: as §2

[11] = qHTS RealTime-Glo MT Cell Viability Assay in HepG2 cells - 8 hour (AID 1224873); further: nearly all actives have a fitted effect of over 55% in size
Summary of the method: as §4

[12] = qHTS RealTime-Glo MT Cell Viability Assay in HEK293 cells - 40 hour (AID 1224874); details: RealTime-Glo luminescence; max response: stronger effect = lower value; further: nearly all actives have a fitted effect of over 50% in size
Summary of the method: (§5)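 Kinetic, non-lysing viability readout. Seed HEK293 (600/well) with reagent, incubate 5 h at 37 C/5% CO2, pin 23 nL compound in DMSO, incubate at 37 C, read luminescence at 0, 8, 16, 24, 32, 40 h.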

[13] = A CellTox Green Cytotoxicity Assay to monitor cytotoxicity in HepG2 cells - 16 hour (AID 1224876); further: nearly all actives have a fitted effect of over 45% in size
Summary of the method: (§6)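 Cytotoxicity was tracked as dead-cell DNA fluorescence in HepG2 cells treated with test compounds at 37 C; each time-point value comes from one kinetic series spanning 0, 8, 16, 24, 32 and 40 h.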

[14] = qHTS RealTime-Glo MT Cell Viability Assay in HepG2 cells - 32 hour (AID 1224877); further: nearly all actives have a fitted effect of over 55% in size
Summary of the method: as §1

[15] = A CellTox Green Cytotoxicity Assay to monitor cytotoxicity in HepG2 cells - 24 hour (AID 1224878); further: nearly all actives have a fitted effect of over 45% in size
Summary of the method: as §6

[16] = A CellTox Green Cytotoxicity Assay to monitor cytotoxicity in HepG2 cells - 40 hour (AID 1224879); further: nearly all actives have a fitted effect of over 40% in size
Summary of the method: as §6

[17] = qHTS RealTime-Glo MT Cell Viability Assay in HEK293 cells - 0 hour (AID 1224880); further: top concentration of the series differs between compounds; nearly all actives have a fitted effect of over 45% in size
Summary of the method: as §5

[18] = A CellTox Green Cytotoxicity Assay to monitor cytotoxicity in HEK293 cells - 24 hour (AID 1224875)
Summary of the method: as §3
On the % scale 0 is the no-effect control and ±100 the full control effect.

O=C(O)c1cccc(Cl)c1
inactive: Potency [1] | Potency [2] | outcome [3] | Potency [4] | Potency [5] | Potency [6] | Potency [7] | Potency [8] | Potency [9] | Potency [10] | Potency [11] | max response [12] 4.06% | Potency [13] | Potency [14] | Potency [15] | Potency [16] | outcome [17]

O=C(O)C(Br)CBr (centres undefined)
inactive: Potency [1] | Potency [2] | outcome [3] | Potency [4] | Potency [5] | Potency [6] | Potency [7] | Potency [8] | Potency [9] | Potency [11] | max response [12] 26% | Potency [18] | Potency [13] | Potency [14] | Potency [15] | Potency [16] | outcome [17]

CCOP(=O)(N=C1SCCS1)OCC
inactive: Potency [1] | Potency [2] | outcome [3] | Potency [4] | Potency [5] | Potency [6] | Potency [7] | Potency [8] | Potency [9] | max response [12] 21.4% | Potency [18] | Potency [13] | Potency [14] | Potency [15] | Potency [16] | outcome [17]

Cc1nc(N)nc(N)n1
inactive: Potency [1] | Potency [2] | outcome [3] | Potency [4] | Potency [5] | Potency [6] | Potency [7] | Potency [9] | Potency [10] | max response [12] -3.78% | Potency [18] | Potency [13] | Potency [14] | Potency [15] | Potency [16] | outcome [17]

CCOC(=O)N(C)C(=O)CSP(=S)(OCC)OCC
inactive: Potency [1] | Potency [2] | outcome [3] | Potency [4] | Potency [5] | Potency [6] | Potency [7] | Potency [9] | Potency [10] | max response [12] -10% | Potency [18] | Potency [13] | Potency [14] | Potency [15] | Potency [16] | outcome [17]

CC(CCc1ccccc1)NC(C)C(O)c1ccc(O)cc1 (centres undefined)
inactive: Potency [1] | Potency [2] | outcome [3] | Potency [4] | Potency [5] | Potency [6] | Potency [7] | Potency [9] | Potency [11] | max response [12] -21.9% | Potency [18] | Potency [13] | Potency [14] | Potency [15] | Potency [16] | outcome [17]

O=C(Oc1ccc(Br)cc1)N1CCN2CCC1CC2
inactive: Potency [1] | Potency [2] | outcome [3] | Potency [4] | Potency [5] | Potency [6] | Potency [7] | Potency [8] | Potency [11] | max response [12] -0.781% | Potency [18] | Potency [13] | Potency [14] | Potency [15] | Potency [16] | outcome [17]

N#CC(Cl)(Cl)Cl
inactive: Potency [1] | Potency [2] | outcome [3] | Potency [4] | Potency [5] | Potency [6] | Potency [7] | Potency [8] | Potency [9] | Potency [10] | max response [12] 3.49% | Potency [13] | Potency [14] | Potency [15] | Potency [16] | outcome [17]

O=C1OC(c2ccc(O)c(S(=O)(=O)O)c2)(c2ccc(O)c(S(=O)(=O)O)c2)c2c(Br)c(Br)c(Br)c(Br)c21
inactive: Potency [1] | Potency [2] | outcome [3] | Potency [4] | Potency [5] | Potency [6] | Potency [7] | Potency [8] | Potency [9] | max response [12] 11.8% | Potency [18] | Potency [13] | Potency [14] | Potency [15] | Potency [16] | outcome [17]

COc1cc(OC)nc(NC(=O)NS(=O)(=O)c2ncccc2C(=O)N(C)C)n1
inactive: Potency [1] | Potency [2] | outcome [3] | Potency [4] | Potency [5] | Potency [6] | Potency [7] | Potency [8] | Potency [9] | Potency [11] | max response [12] 7.6% | Potency [18] | Potency [13] | Potency [14] | Potency [15] | Potency [16] | outcome [17]

CCN(Cc1ccc(Cl)nc1)/C(=C/[N+](=O)[O-])NC
inactive: Potency [1] | Potency [2] | outcome [3] | Potency [4] | Potency [5] | Potency [6] | Potency [7] | Potency [8] | Potency [11] | max response [12] 2.66% | Potency [18] | Potency [13] | Potency [14] | Potency [15] | Potency [16] | outcome [17]

Cc1cnc[nH]1
inactive: Potency [1] | Potency [2] | outcome [3] | Potency [4] | Potency [5] | Potency [6] | Potency [7] | Potency [8] | Potency [9] | Potency [10] | max response [12] -2.47% | Potency [18] | Potency [13] | Potency [14] | Potency [15] | Potency [16] | outcome [17]

O=P(O)(Oc1ccccc1)Oc1ccccc1
inactive: Potency [1] | Potency [2] | outcome [3] | Potency [4] | Potency [5] | Potency [6] | Potency [7] | Potency [9] | Potency [11] | max response [12] 11.6% | Potency [13] | Potency [14] | Potency [15] | Potency [16] | outcome [17]

CCCSP(=O)(OCC)Oc1ccc(Br)cc1Cl (centres undefined)
inactive: Potency [1] | Potency [2] | outcome [3] | Potency [4] | Potency [5] | Potency [6] | Potency [7] | Potency [8] | Potency [9] | Potency [11] | max response [12] -3.49% | Potency [18] | Potency [13] | Potency [14] | Potency [15] | Potency [16] | outcome [17]

CN1CCC(N(Cc2ccccc2)c2ccccc2)CC1
inactive: Potency [1] | Potency [2] | outcome [3] | Potency [4] | Potency [5] | Potency [6] | Potency [7] | Potency [8] | Potency [10] | Potency [11] | max response [12] 0.452% | Potency [13] | Potency [14] | Potency [15] | outcome [17]

OC(c1ccc(F)cc1)(c1cncnc1)c1ccccc1Cl (centres undefined)
inactive: Potency [1] | Potency [2] | outcome [3] | Potency [4] | Potency [5] | Potency [6] | Potency [7] | Potency [10] | Potency [11] | max response [12] -29.2% | Potency [18] | Potency [13] | Potency [14] | Potency [15] | Potency [16] | outcome [17]
